Our source for the growth values is PubChem BioAssay (NCI).

Among the test systems are HCT-15 colon; HT29 colon; SNB-75 CNS; SNB-19 CNS; U251 CNS; PC-3 prostate; SK-MEL-5 melanoma; UACC-62 melanoma; LOX IMVI melanoma; SK-MEL-28 melanoma; SK-MEL-2 melanoma; EKVX NSCLC; SN12C renal; UO-31 renal; TK-10 renal; ACHN renal; CAKI-1 renal; A498 renal; CCRF-CEM leukemia; MOLT-4 leukemia.
Common to all, as to test: NCI-60 one-dose screen, 48 h (100 = growth as untreated, 0 = no growth, -100 = all killed)
What all share (conditions): 10 µM unless noted

Compounds without any hit were thinned out: in the full panel of roughly 83,000, 20% have a hit.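 Compound tested at a single concentration for 48 hours in 96-well plates; a percent growth value below 10 was scored as active.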 Values without a mark were called inactive. Calls of active or inactive are those of the source.

For `CN(C)CCNC(=O)c1cccc(-c2cnc3ccc(-c4ccc5c(c4)OCO5)nn23)c1`, the growth in the test on HCT-15 colon is 46%; in the test on HT29 colon, 10.9%; in the test with SNB-75 CNS, 73.2%; in the test with SNB-19 CNS it was 84.3%; in the test with U251 CNS, 86.1%; in the test with PC-3 prostate, 61.5%. The growth with SK-MEL-5 melanoma is 90.8%; in the test on UACC-62 melanoma, 81.8%; in the test with LOX IMVI melanoma, 20.7%; in the test with SK-MEL-28 melanoma it was 99.5%; in the test on SK-MEL-2 melanoma it was 69.8%; in the test with EKVX NSCLC it was 90%. Moreover, the growth in the test on SN12C renal was 70.8%; in the test on UO-31 renal it was 36.8%; in the test with TK-10 renal it was 75.9%; in the test on ACHN renal, 47.8%; in the test on CAKI-1 renal, 36.8%; in the test with A498 renal it was 90.7%. Also, the growth in the test with CCRF-CEM leukemia is 75.7%; in the test on MOLT-4 leukemia, 59.4%.

For `O=C(Nc1ccc(-c2nc(N3CCOCC3)c3cccn3n2)cc1)Nc1cccnc1`, the growth in the test on HCT-15 colon is 6.69% (active); in the test on HT29 colon, 7.6% (active); with SNB-75 CNS it was -26.5% (active); in the test on SNB-19 CNS, 5.92% (active); in the test on U251 CNS, 7.85% (active); with PC-3 prostate it was 3.8% (active). Further, the growth in the test with SK-MEL-5 melanoma is -71.5% (active); in the test on UACC-62 melanoma, -28.6% (active); with LOX IMVI melanoma, -1.37% (active); in the test on SK-MEL-28 melanoma, -17.3% (active); in the test on SK-MEL-2 melanoma, -4.42% (active); in the test with EKVX NSCLC it was -13.5% (active). Further, the growth in the test with SN12C renal was 6.41% (active); in the test on UO-31 renal, -9.74% (active); in the test with TK-10 renal, -17.4% (active); with ACHN renal, -5.66% (active); with CAKI-1 renal, 8.83% (active); in the test on A498 renal it was -35% (active). Further, the values for the growth in the test on CCRF-CEM leukemia and in the test on MOLT-4 leukemia were 12.6% and 5.84% (active), respectively.

Turning to `CC(C)n1cnc2c(=S)nc[nH]c21`, the growth in the test with HCT-15 colon was 102%; in the test on HT29 colon, 118%; in the test on SNB-75 CNS it was 117%; with SNB-19 CNS, 107%; in the test with U251 CNS, 98.9%; in the test with PC-3 prostate, 98.7%. For the same compound, the growth in the test with SK-MEL-5 melanoma was 103%; in the test on UACC-62 melanoma, 110%; in the test with LOX IMVI melanoma it was 93.7%; in the test on SK-MEL-28 melanoma, 131%; with SK-MEL-2 melanoma it was 114%; in the test with EKVX NSCLC it was 98%. The growth with SN12C renal was 108%; in the test with UO-31 renal, 92%; with TK-10 renal, 109%; with ACHN renal, 93.7%; in the test on CAKI-1 renal, 73.1%; with A498 renal, 127%. Besides, the growth in the test on CCRF-CEM leukemia is 90.9%; in the test with MOLT-4 leukemia, 56.6%.

`O=S(=O)(Nc1ccccc1)c1ccc(C2CC3(Cl)C(Cl)=C(Cl)C2(Cl)C3(Cl)Cl)cc1` (stereo not given): the growth is 50.6% in the test on HCT-15 colon; 35.2% with HT29 colon; 69.6% in the test with SNB-75 CNS; 77.6% in the test on SNB-19 CNS; 39.8% in the test on U251 CNS; 13.5% in the test with PC-3 prostate. The growth in the test with SK-MEL-5 melanoma is 60.7%; in the test on UACC-62 melanoma, 43.6%; in the test with LOX IMVI melanoma, 39%; in the test on SK-MEL-28 melanoma, 68.3%; in the test with SK-MEL-2 melanoma it was 74.1%; in the test on EKVX NSCLC it was 36.3%. Further, the growth in the test on SN12C renal was -18.5% (active); in the test with UO-31 renal, 26.7%; in the test on TK-10 renal it was 66.2%; with ACHN renal it was 40%; in the test with CAKI-1 renal it was -19.8% (active); with A498 renal, 62.4%. Moreover, the growth was 47.6% in the test on CCRF-CEM leukemia and 30% in the test with MOLT-4 leukemia.

Turning to `CNC(=O)c1cc(Oc2ccc3c(c2)sc2nc(-c4cc(OC)c(OC)c(OC)c4)cn23)ccn1`, the growth was 54.1% with HCT-15 colon; 65.3% in the test on HT29 colon; 50.3% in the test on SNB-75 CNS; 82.2% in the test on SNB-19 CNS; 61.9% in the test with U251 CNS; 34.3% in the test on PC-3 prostate. Besides, the growth in the test with SK-MEL-5 melanoma is -13.9% (active); with UACC-62 melanoma, 44.5%; in the test on LOX IMVI melanoma, 58%; in the test with SK-MEL-28 melanoma, 63.5%; with SK-MEL-2 melanoma it was 54.3%; with EKVX NSCLC, 50.2%. Further, the growth is 53.1% in the test with SN12C renal; 30.3% in the test with UO-31 renal; 50.3% in the test on TK-10 renal; 51.9% in the test with ACHN renal; 43.6% in the test with CAKI-1 renal; 53.7% in the test with A498 renal. Further, the growth is 39.4% in the test with CCRF-CEM leukemia and 18.3% in the test with MOLT-4 leukemia.

For `Nc1nc(=S)c2ncn(C3OC(COP(=O)(O)O)C(O)C3O)c2[nH]1` (stereo not given), the growth in the test on HCT-15 colon is 9.49% (active); in the test on HT29 colon, 7.19% (active); in the test with SNB-75 CNS, 47.8%; in the test on SNB-19 CNS it was 96.1%; with U251 CNS, 47.3%; in the test with PC-3 prostate, 29.1%. Further, the growth in the test on SK-MEL-5 melanoma was 69.5%; in the test on UACC-62 melanoma it was 14%; in the test with LOX IMVI melanoma, 3.07% (active); in the test on SK-MEL-28 melanoma, 73.5%; in the test with SK-MEL-2 melanoma, 14.9%; with EKVX NSCLC, 31.8%. Further, the growth with SN12C renal was 29.8%; in the test on UO-31 renal it was 25.1%; in the test with TK-10 renal it was 8.92% (active); in the test with ACHN renal, 20%; in the test with CAKI-1 renal, 16.8%; with A498 renal, 37.8%. Further, the growth was 15.5% with CCRF-CEM leukemia and 12.7% in the test on MOLT-4 leukemia.

Turning to `Fc1ccc(-c2nn(-c3ccccc3)cc2-c2nc3ccccc3o2)cc1`, the growth in the test on HCT-15 colon is 33.9%; in the test on HT29 colon, 99.6%; in the test on SNB-75 CNS it was 119%; in the test on SNB-19 CNS, 67.3%; in the test on U251 CNS it was 33.4%; in the test on PC-3 prostate, 51.6%. Further, the growth in the test with SK-MEL-5 melanoma is 57.9%; with UACC-62 melanoma, 74.9%; in the test with LOX IMVI melanoma, 24.7%; in the test on SK-MEL-28 melanoma it was 108%; in the test on SK-MEL-2 melanoma, 125%; with EKVX NSCLC, 84%. Moreover, the growth in the test on SN12C renal is 60.1%; with UO-31 renal it was 60.6%; in the test with TK-10 renal it was 126%; with ACHN renal, 53.9%; in the test on CAKI-1 renal, 82.1%; in the test with A498 renal, 45.4%. Further, the values for the growth in the test with CCRF-CEM leukemia and in the test on MOLT-4 leukemia were 66.4% and 73.7%, respectively.

`COc1ccc(-c2csc(NC(=O)CSc3nc(-c4ccccc4)cc(=O)[nH]3)n2)cc1`: the growth with HCT-15 colon was 70.9%; in the test with HT29 colon, 85.9%; in the test with SNB-75 CNS, 82.3%; in the test on SNB-19 CNS it was 70.1%; in the test with U251 CNS, 79.7%; with PC-3 prostate, 66.5%. Also, the growth is -16.5% (active) with SK-MEL-5 melanoma; 58.7% in the test with UACC-62 melanoma; 66% in the test with LOX IMVI melanoma; 90.6% with SK-MEL-28 melanoma; 59.7% in the test on SK-MEL-2 melanoma; 58.1% in the test on EKVX NSCLC. The growth in the test on SN12C renal is 80.3%; in the test with UO-31 renal, 65.6%; with TK-10 renal, 78.9%; with ACHN renal it was 63%; in the test on CAKI-1 renal, 74.7%; with A498 renal it was 64.7%. The growth in the test with CCRF-CEM leukemia is 57.9%; in the test on MOLT-4 leukemia, 14.4%.
